Targets with a hit are over-represented here; the source holds about 7,900 in all. About 0.6% of all pairs of compound and target were hits.
These targets were tested with CCCc1cc(C)[nH]c(=O)c1CNC(=O)c1cc(-c2ccnc(N3CCN(C)CC3)c2)cc2c1cnn2C(C)C (assay: log2 fold change, soluble protein after heating vs DMSO (PISA); higher = thermal stabilisation; K562 cells, 10 uM, 30 min; active = over 0.2 and 3.5 SD of the protein, either way, in both replicates (recomputed)).
In short: (§1)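 K562 cells at 2×10^6 cells/mL were treated with 10 μM compound for 30 min. Aliquots were heated for 3 min across 48°C-58°C, pooled, and extracted in PBS with 0.5% NP-40 at 4°C; soluble protein was the supernatant after 21,000xg for 90 min. Soluble protein was quantified by TMTpro 16plex LC-MS/MS with channel sums equalised, and reported as log2 fold change in thermal stability against DMSO controls, with values from duplicates.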

Chain of UniProt Q99615 (Q99615 whole entry, looked up): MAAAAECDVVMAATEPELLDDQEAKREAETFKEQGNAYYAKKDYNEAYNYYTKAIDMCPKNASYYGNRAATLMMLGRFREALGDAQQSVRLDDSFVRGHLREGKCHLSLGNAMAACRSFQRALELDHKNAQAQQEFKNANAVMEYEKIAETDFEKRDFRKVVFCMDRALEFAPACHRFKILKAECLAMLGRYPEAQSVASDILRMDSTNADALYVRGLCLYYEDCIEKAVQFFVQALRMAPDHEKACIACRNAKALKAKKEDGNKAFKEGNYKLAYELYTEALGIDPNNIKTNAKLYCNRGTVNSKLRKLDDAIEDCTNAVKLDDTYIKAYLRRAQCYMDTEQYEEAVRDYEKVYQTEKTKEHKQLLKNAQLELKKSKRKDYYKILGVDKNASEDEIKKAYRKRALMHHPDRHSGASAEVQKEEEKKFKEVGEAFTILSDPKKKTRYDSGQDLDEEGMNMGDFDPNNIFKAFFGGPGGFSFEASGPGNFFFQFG
Chain of UniProt P09622 (P09622 whole entry, looked up): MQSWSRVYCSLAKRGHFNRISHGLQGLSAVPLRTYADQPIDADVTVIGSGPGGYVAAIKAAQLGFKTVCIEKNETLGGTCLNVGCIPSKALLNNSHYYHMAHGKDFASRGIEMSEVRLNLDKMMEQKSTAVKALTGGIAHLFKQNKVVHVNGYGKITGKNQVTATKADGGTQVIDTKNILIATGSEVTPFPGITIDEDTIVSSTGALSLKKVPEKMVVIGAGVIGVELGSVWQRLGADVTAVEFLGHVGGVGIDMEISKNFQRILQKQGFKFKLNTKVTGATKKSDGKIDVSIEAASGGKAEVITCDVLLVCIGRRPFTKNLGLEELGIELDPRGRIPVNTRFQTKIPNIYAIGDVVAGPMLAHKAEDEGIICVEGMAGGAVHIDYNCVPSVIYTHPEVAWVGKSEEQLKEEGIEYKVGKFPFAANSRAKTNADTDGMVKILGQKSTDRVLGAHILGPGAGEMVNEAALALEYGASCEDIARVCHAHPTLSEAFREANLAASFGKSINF
Chain of UniProt P98173 (P98173 whole entry, looked up): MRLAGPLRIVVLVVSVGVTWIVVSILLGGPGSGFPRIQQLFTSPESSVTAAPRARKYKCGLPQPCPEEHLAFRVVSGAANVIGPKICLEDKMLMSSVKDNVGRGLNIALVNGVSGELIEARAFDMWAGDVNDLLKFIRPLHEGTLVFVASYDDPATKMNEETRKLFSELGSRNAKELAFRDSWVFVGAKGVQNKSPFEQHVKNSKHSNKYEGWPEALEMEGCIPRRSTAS
Chain of UniProt Q99848 (Q99848 whole entry, looked up): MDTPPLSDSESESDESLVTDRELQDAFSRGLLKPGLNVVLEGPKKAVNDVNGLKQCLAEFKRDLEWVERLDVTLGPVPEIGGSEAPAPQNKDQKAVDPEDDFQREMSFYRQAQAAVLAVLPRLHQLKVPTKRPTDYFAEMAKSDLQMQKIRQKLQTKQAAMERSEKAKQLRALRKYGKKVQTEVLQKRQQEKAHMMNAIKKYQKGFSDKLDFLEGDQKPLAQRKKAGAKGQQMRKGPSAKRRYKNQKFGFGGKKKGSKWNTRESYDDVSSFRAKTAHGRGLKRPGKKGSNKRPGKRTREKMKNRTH
Chain of UniProt Q7L576 (Q7L576 whole entry, looked up): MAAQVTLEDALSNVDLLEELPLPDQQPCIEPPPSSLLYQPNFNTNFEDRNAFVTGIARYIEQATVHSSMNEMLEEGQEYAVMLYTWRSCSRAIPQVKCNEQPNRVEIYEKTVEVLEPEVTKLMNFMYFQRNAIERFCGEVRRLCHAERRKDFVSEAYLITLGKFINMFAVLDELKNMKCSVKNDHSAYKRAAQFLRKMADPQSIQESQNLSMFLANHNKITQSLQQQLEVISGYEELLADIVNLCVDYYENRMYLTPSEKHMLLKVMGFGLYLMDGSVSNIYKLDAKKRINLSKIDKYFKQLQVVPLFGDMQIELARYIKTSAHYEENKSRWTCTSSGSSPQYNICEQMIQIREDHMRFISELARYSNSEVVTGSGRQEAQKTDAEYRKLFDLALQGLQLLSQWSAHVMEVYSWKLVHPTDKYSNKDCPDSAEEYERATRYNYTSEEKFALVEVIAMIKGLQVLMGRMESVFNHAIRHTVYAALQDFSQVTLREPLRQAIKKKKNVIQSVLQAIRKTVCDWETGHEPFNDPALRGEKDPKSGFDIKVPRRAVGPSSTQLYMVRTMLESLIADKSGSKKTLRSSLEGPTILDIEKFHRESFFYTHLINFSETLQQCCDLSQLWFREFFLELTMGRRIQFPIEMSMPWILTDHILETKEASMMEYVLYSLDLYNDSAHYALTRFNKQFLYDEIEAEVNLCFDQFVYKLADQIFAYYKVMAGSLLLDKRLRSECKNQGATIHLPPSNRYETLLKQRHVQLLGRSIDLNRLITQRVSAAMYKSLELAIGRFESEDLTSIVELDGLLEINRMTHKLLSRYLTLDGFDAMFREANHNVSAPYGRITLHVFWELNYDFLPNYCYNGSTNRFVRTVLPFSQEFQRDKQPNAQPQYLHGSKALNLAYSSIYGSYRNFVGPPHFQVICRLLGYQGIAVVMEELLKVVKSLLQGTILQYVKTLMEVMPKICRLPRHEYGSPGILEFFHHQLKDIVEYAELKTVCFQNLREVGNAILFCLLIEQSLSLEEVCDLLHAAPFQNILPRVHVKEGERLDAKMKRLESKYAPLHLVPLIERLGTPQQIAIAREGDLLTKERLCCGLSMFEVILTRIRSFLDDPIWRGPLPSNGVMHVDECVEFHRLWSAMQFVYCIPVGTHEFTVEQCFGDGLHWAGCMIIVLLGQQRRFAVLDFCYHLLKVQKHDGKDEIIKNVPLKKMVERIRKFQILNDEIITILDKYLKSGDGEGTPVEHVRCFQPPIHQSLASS
Chain of UniProt Q9NRY5 (Q9NRY5 whole entry, looked up): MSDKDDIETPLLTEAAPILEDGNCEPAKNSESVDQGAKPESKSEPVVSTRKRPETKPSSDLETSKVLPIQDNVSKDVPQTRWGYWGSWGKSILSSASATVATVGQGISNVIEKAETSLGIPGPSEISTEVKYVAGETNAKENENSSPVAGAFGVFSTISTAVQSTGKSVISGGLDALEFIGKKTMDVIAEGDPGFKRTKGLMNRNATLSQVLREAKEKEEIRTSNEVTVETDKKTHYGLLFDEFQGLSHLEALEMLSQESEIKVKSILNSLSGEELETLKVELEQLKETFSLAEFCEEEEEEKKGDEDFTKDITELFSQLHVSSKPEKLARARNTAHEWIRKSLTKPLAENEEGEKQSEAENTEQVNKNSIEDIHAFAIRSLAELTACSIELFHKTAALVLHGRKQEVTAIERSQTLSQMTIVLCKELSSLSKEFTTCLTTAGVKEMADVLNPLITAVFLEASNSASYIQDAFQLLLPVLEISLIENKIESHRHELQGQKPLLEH
Chain of UniProt Q03468 (Q03468 whole entry, looked up): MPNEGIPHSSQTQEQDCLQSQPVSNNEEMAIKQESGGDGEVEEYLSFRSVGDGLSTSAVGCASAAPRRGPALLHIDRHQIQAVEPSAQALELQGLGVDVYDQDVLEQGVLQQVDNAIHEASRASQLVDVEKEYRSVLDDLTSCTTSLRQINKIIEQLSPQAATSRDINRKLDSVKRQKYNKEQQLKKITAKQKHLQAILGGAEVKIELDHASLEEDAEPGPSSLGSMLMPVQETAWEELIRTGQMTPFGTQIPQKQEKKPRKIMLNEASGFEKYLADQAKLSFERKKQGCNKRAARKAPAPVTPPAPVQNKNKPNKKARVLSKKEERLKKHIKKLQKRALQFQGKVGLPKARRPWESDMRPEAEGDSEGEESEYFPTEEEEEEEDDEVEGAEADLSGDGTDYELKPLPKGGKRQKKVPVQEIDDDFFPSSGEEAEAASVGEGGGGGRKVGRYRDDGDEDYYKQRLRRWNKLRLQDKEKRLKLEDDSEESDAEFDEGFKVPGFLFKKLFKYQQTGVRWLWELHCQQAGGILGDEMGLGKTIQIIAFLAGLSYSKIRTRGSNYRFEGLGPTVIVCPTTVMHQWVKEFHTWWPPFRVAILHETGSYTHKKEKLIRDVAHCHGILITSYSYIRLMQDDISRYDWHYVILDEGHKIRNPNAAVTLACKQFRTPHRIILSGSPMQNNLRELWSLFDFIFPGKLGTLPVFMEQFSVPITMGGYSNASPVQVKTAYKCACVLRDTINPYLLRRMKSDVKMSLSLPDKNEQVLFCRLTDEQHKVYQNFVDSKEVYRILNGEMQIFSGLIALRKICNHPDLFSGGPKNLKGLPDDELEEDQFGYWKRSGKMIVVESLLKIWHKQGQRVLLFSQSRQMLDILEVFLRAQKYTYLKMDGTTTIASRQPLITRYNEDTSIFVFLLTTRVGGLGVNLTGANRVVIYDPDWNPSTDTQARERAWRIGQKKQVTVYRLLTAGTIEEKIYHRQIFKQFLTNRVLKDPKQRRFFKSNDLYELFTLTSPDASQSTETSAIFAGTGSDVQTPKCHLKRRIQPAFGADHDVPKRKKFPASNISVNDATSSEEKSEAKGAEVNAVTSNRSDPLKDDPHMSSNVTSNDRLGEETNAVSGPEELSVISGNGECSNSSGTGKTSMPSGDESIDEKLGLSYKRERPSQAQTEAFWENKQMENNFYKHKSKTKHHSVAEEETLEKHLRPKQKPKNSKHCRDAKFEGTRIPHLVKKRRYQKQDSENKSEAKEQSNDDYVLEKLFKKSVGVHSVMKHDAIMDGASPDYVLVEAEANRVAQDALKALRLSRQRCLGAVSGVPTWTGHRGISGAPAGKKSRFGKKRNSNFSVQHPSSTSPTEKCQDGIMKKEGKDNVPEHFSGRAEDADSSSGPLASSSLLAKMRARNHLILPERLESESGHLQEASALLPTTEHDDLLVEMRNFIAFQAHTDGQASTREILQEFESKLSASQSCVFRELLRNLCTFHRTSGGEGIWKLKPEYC
Chain of UniProt Q96GG9 (Q96GG9 whole entry, looked up): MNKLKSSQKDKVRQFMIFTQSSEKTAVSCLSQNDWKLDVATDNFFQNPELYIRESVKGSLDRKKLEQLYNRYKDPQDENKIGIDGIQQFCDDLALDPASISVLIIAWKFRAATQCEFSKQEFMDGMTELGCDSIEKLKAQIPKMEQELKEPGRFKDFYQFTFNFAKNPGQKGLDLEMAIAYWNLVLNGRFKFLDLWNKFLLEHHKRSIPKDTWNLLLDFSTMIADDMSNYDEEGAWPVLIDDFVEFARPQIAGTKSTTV

log2 fold change, inactive:
FAM3A (UniProt P98173) -0.031, CTSZ (UniProt Q9UBR2) -0.017, DMXL1 (UniProt Q9Y485) 0.043, EXTL2 (UniProt Q9UBQ6) -0.043, CUEDC2 (UniProt Q9H467) -0.01, CYFIP1 (UniProt Q7L576) 0.006, ECH1 (UniProt Q13011) -0.065, FAM114A2 (UniProt Q9NRY5) -0.058, EFCAB14 (UniProt O75071) 0.023, DDX46 (UniProt Q7L014) 0.001, FAM177A1 isoform 2 (UniProt Q8N128) -0.02, DPH5 isoform 5 (UniProt Q9H2P9) -0.045, DNAJB12 (UniProt Q9NXW2) -0.069, EXOC4 (UniProt Q96A65) 0.01, DTNBP1 (UniProt Q96EV8) -0.026, DYNC1LI2 (UniProt O43237) 0.076, EBNA1BP2 (UniProt Q99848) 0.113, EEF1B2 (UniProt P24534) -0.009, DCUN1D1 (UniProt Q96GG9) -0.028, DLD (UniProt P09622) 0.029, DNAJC7 (UniProt Q99615) 0.02, DCAF6 isoform 3 (UniProt Q58WW2) 0.011, FAM50A (UniProt Q14320) 0.014, CTSH (UniProt P09668) 0.157, E2F4 (UniProt Q16254) 0.021, DTYMK (UniProt P23919) -0.1, EOGT (UniProt Q5NDL2) -0.043, DCTPP1 (UniProt Q9H773) -0.009, DHPS (UniProt P49366) -0.015, DHRS1 (UniProt Q96LJ7) 0.088, EXOC2 (UniProt Q96KP1) 0.037, DMAC1 (UniProt Q96GE9) -0.04, FAAP100 (UniProt Q0VG06) 0.167, DNAH5 (UniProt Q8TE73) -0.044, ERCC6 (UniProt Q03468) -0.017, ERLIN2 (UniProt O94905) 0.12, DAG1 (UniProt Q14118) -0.028, EHBP1L1 (UniProt Q8N3D4) 0.025

The targets below were run with CCN(CC)Cc1ccc2cc(COC(=O)Nc3ccc(C(=O)NO)cc3)ccc2c1 [givinostat] in the same assay as above.
In short: as §1

log2 fold change, inactive:
FAM3A (UniProt P98173) -0.001, CTSZ (UniProt Q9UBR2) 0.152, DMXL1 (UniProt Q9Y485) 0.076, EXTL2 (UniProt Q9UBQ6) -0.039, CUEDC2 (UniProt Q9H467) 0.055, CYFIP1 (UniProt Q7L576) -0.005, ECH1 (UniProt Q13011) 0.129, FAM114A2 (UniProt Q9NRY5) -0.017, EFCAB14 (UniProt O75071) 0.054, DDX46 (UniProt Q7L014) 0.171, FAM177A1 isoform 2 (UniProt Q8N128) -0.045, DPH5 isoform 5 (UniProt Q9H2P9) -0.105, DNAJB12 (UniProt Q9NXW2) 0.06, EXOC4 (UniProt Q96A65) 0.133, DTNBP1 (UniProt Q96EV8) -0.014, DYNC1LI2 (UniProt O43237) 0.017, EBNA1BP2 (UniProt Q99848) 0.174, EEF1B2 (UniProt P24534) 0.023, DCUN1D1 (UniProt Q96GG9) -0.018, DLD (UniProt P09622) -0.06, DNAJC7 (UniProt Q99615) 0.032, DCAF6 isoform 3 (UniProt Q58WW2) -0.058, FAM50A (UniProt Q14320) 0.102, CTSH (UniProt P09668) 0.003, E2F4 (UniProt Q16254) 0.05, DTYMK (UniProt P23919) -0.007, EOGT (UniProt Q5NDL2) 0.02, DCTPP1 (UniProt Q9H773) -0.019, DHPS (UniProt P49366) -0.001, DHRS1 (UniProt Q96LJ7) 0.068, EXOC2 (UniProt Q96KP1) 0.177, DMAC1 (UniProt Q96GE9) -0.179, FAAP100 (UniProt Q0VG06) 0.024, DNAH5 (UniProt Q8TE73) 0.012, ERCC6 (UniProt Q03468) 0.071, ERLIN2 (UniProt O94905) 0.038, DAG1 (UniProt Q14118) 0.019, EHBP1L1 (UniProt Q8N3D4) 0.026

From the supplement of paper PMC10849652
